HP1b binding inh – HTS for Inhibitors of HP1-beta Chromodomain Interactions with Methylated Histone Tails. Chromobox protein homolog 1 (Homo sapiens), P83916. AlphaScreen HP1-beta / biotin-H3K9me3 peptide binding. Potency, µM (titrated, usually from 114 µM), inactives show at the highest dose activity change, negative = inhibition, most hits filed as inhibitors. actives 0.56% (n = 390,000). AID 540317, 2011; note: nearly all actives have a fitted effect of over 70% in size
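Compound inhibition of the preformed complex between 50 nM HP1-beta and 50 nM biotinylated H3K9me3 peptide was read by AlphaScreen. Buffer was PBS pH 7.4 with 0.01% Tween-20. Incubations ran 30 min at room temperature, with 10 ug/mL donor/acceptor beads.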
G9a inh – qHTS Assay for Inhibitors of Histone Lysine Methyltransferase G9a. G9a H3K9 monomethylation, AlphaScreen, 2 h. Potency, µM (top dose mostly 102 µM), for the others: at the highest dose activity, negative = inhibition, actives largely listed as inhibitors. actives 8.8% (n = 350,000); note: % is set by controls: 0 for no effect and ±100 for the full control effect; nearly all actives have a fitted effect of over 75% in size
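Enzyme 20 nM + cpd, 15 min RT; add b-H3K9 pep 500 nM / SAM 20 uM; 2 h RT; anti-H3K9me1 Ab 0.5 ug/mL + SA donor / anti-rabbit acceptor beads 20 ug/mL each, 10 min; AlphaScreen read.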
BAZ2B block – qHTS Assay for Inhibitors of BAZ2B; Bromodomain adjacent to zinc finger domain protein 2B (Homo sapiens), Q9UIF8; AlphaScreen BAZ2B-H3K14Ac peptide displacement; Potency, µM (series often up to 114 µM), inactives show at the highest dose activity change, negative = inhibition, most hits filed as inhibitors; actives 4.4% (n = 360,000); AID 504333, 2011; note: % is set by controls: 0 for no effect and ±100 for the full control effect; nearly all actives have a fitted effect of over 60% in size
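AlphaScreen displacement of biotin-H3(5-23)K14Ac peptide (50 nM final) from BAZ2B (50 nM final) in PBS pH 7.4, 0.01% Tween-20; complex preformed 30 min RT, then compounds (top 110 uM) 30 min RT, beads 20 min dark.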
Sfp inh – qHTS Assay for Inhibitors of Bacillus subtilis Sfp phosphopantetheinyl transferase (PPTase); actives 3.5% (n = 310,000); Potency, µM, for inactives: largest response in the series, negative = inhibition, actives largely listed as inhibitors; AID 1490, 2009; Biochemical Sfp PPTase activity, qHTS;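 note: the enzyme is Sfp with the accession as filed and its product quenches rhodamine fluorescence; 0% = enzyme reaction without inhibitor and -100% = no enzyme wells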
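With Hepes-Na pH 7.6 buffer containing 10 mM MgCl2, Sfp (15 nM) modified BHQ-2-YbbR (12.5 uM) using rhodamine-CoA (5 uM). Two reads 30 minutes apart at 525/598 nm yielded each well's rate.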
JMJD2A Tudor inh – qHTS Assay for Inhibitors of JMJD2A-Tudor Domain; AlphaScreen JMJD2A-Tudor / H3K4me3 peptide binding; Potency, µM (doses to about 114 µM), inactives show top-dose activity change, negative = inhibition, actives largely listed as inhibitors; AID 504339, 2011; actives 4.4% (n = 390,000); Lysine-specific demethylase 4A (Homo sapiens), O75164; note: % is set by controls: 0 for no effect and ±100 for the full control effect; nearly all actives have a fitted effect of over 50% in size
ALOX12 inh – Primary qHTS assay for inhibitors of human arachidonate 12S-lipoxygenase (ALOX12): Round 2 | Polyunsaturated fatty acid lipoxygenase ALOX12 (Homo sapiens), P18054 | purified 12hLO, xylenol orange hydroperoxide absorbance | Potency, µM (titrated, usually from 108 µM), inactives show top-dose activity change, negative = inhibition, most hits filed as inhibitors | actives 1.1% (n = 580,000); note: % is set by controls: 0 for no effect and ±100 for the full control effect
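Purified human 12hLO (150 nM final) in 25 mM Hepes, 0.01% Triton X-100, pH 7.0 was preincubated 15 min at room temperature with compound. Then 40 uM arachidonic acid was added, 30 min. Hydroperoxide was read by Fe-XO absorbance ratio 573/405 nm.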
* = called active by the depositor; ? = inconclusive; / = no result given; [ ] = dose if it differs, or a comment. The list is not random: actives were taken first. Their share in the collection is about 8.7%. Calls come from the whole dose curve; as a rule, active = well fitted curve in the direction sought with a large enough effect; inconclusive = small, poorly fitted or top-dose-only effect, or another doubt; inactive = no such curve, though single readings can be large; an effect the other way counts as inactive or inconclusive. Potency is the fitted concentration of half-maximal effect.

SMILES	HP1b binding inh	G9a inh	BAZ2B block	Sfp inh	JMJD2A Tudor inh	ALOX12 inh
O=[N+]([O-])c1ccc(CN2CCN(c3ccc([N+](=O)[O-])cc3)CC2)cc1	50µM*	13µM*	25µM*	-28%	3.2µM*	3.5µM*
COC(=O)c1cnc(NC(=O)C(NC(=O)c2ccccc2Br)C(C)C)s1 (centres undefined)	/	/	/	/	/	-26%
COc1ccc(NC(=O)CCc2c(C)c3ccc(OC)cc3oc2=O)c(OC)c1	/	/	/	/	/	-5%
CC(=O)c1c(C)[nH]c(C(=O)NC2=NCCS2)c1C	32%	13%[12.7 µM]	50µM*	15%	-7%[57.1 µM]	-6%
COc1ccc(-c2c3c([nH]c(=S)c2C#N)CCC3)cc1	-16%	?	1%	22µM*	45µM*	-22%
COc1cccc(C(=O)Nc2ccc3c(c2)CN(Cc2ccc(F)cc2)C(=O)C(C)O3)c1 (centres undefined)	/	/	/	/	/	7%
NC[C@@H]1O[C@H](c2ccccc2)Cc2c1ccc(O)c2O	/	7%[59 µM]	/	79µM*	/	?
CN(C)c1ccc(C(CNC(=O)COc2ccc(Cl)cc2)N2CCCC2)cc1 (centres undefined)	31%	50µM*	35µM*	-13%	3%	-13%
Cc1nc(C(C)C)sc1C(=O)N1CCCC(OCc2ccccn2)C1 (centres undefined)	/	/	/	/	/	7%
O=C(CS(=O)c1ccc(C(F)(F)F)cc1[N+](=O)[O-])Oc1ccccc1 (centres undefined)	-37%	50µM*	?	13%	-17%[11.4 µM]	?
Cc1cnc(C(=O)OCC(=O)N=c2sccn2Cc2ccccc2Cl)cn1	39%	4%	-19%	3%	-12%	0%
CN(C)[C@H]1C[C@@H](Cc2cc(CCO)on2)C1(C)C	/	/	/	/	/	30%[176 µM]
COc1ccc(Nc2ccc3cc(S(=O)(=O)N4CCCC4)ccc3n2)cc1OC	22%	14µM*	?	/	?	?
Cc1ccc2c(NC(=O)c3ccco3)cccc2n1	39%	50µM*	-12%	5%	-23%	-25%
O[C@@H]1COC(Nc2ccc(N=Nc3ccccc3)cc2)C[C@@H]1O (some centres undefined)	?	45µM*	?	8%	?	1%
O=C(NCc1ccc2c(c1)OCO2)C(=S)N1CCOCC1	19%	13%	12%	25%	-5%	-12%
CC(C)c1cc[n+](-c2nc([O-])sc2C=O)cc1	20%	?	79µM*	40µM*	35µM*	?
O=C(NNC(=O)c1cc(O)c(O)c(O)c1)NC1CCCCC1	-30%	1.6µM*	56µM*	10µM*	10µM*	?
Cn1cc(C(c2ccccn2)c2cn(C)c3ccccc23)c2ccccc21	?	11%[12.7 µM]	35µM*	9%	22µM*	?
COc1ccc(NC(=O)C2CCN(C(=O)c3ccc(OC)cc3)CC2)cc1	?	?	25%	-4%	-24%[11.4 µM]	-3%
Cc1ccc(-n2c(=O)c3ccc(C(=O)NCc4ccco4)cc3n(Cc3ccc(Cl)cc3)c2=O)cc1	22%	0%[59 µM]	/	/	-13%	?
COc1ccc(N2CCN(C(=O)c3ccccc3Br)CC2)c([N+](=O)[O-])c1	-22%	56µM*	-30%	3%	?	6%
Cc1cc(C)c(S(=O)(=O)Nc2ccc(O)cc2)cc1C	4%	54%[12.7 µM]	2%	2%	-20%	/
COc1ccccc1CN1CCN(S(=O)(=O)c2ccc(C)cc2)CC1	?	/	/	/	20µM*	?
CCOC(=O)C1=C(C)N=C2SC=C(CC(=O)Nc3ccc(C)c(C)c3)N2C1c1cccc(OC)c1 (centres undefined)	/	/	/	/	/	20%
CCCCC(CC)C(=O)Nc1ccc(C)c(O)c1 (centres undefined)	-13%	/	-5%	16%	50µM*	0%
O=C(CN1CCN(C(=O)c2ccco2)CC1)N1CCc2[nH]c3ccccc3c2C1	26%	22µM*	-24%	35µM*	-15%	/
